Bioassay records as filed in PubChem.
ADAM17 inh: inhibitors of human ADAM17; recombinant ADAM17, EDANS/DABCYL FRET peptide cleavage; AID 720648; 370,000 tested, 0.83% active; P78536; inhibition, % at 6.95 µM;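 active = inhibition above the mean of compounds lying between control limits plus 3 SD, set per campaign, cut at about 8.5% in these data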;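 note: 0% = DMSO-only wells as the low control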
HGIII-sPLA2 inh: Inhibits HGIII-sPLA2 liposome hydrolysis, primary screen; AID 743126; Q9NZ20; 370,000 tested, 0.56% active; inhibition, % at 12.2 µM; QFRET BODIPY PC-A2 liposome hydrolysis, fluorescence;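 active = inhibition above mean plus 3 SD of compounds lying within the high and low control bounds, cut at about 19% in these data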;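 note: 0% = median of test compound wells and 100% = no enzyme DMSO wells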
ADAM10 inh: inhibits human ADAM10. inhibition, % at 7 µM. 370,000 tested, 0.62% active. recombinant ADAM10, EDANS/DABCYL FRET peptide cleavage, 3 h. O14672;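 active = inhibition above a per-campaign cutoff equal to the mean of compounds falling between control-based bounds plus 3 SD, cut at about 20% in these data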;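 note: 0% = DMSO wells while the 100% control is not disclosed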
proKLK7 act: activators of human kallikrein-7 zymogen; P49862; AID 652039; activation, % at 7 µM; purified proKLK7, EDANS-DABCYL substrate fluorescence; 100% is mature enzyme control, 0% vehicle; 370,000 tested, 0.9% active;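 active = activation above the mean of all tested compounds plus 3 SD, computed per campaign excluding outliers beyond control limits, cut at about 13% in these data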
PLC-gamma1 inh: blocks human PLC-gamma1 enzyme activity; P19174; purified PLC-gamma1, fluorogenic substrate, fluorescence; inhibition, % at 12.2 µM; 370,000 tested, 0.84% active; AID 720700
PLC-beta3 inh: inhibitors of human phospholipase C beta3; Purified PLC-beta3, fluorogenic substrate, fluorescence; AID 720704; 370,000 tested, 0.18% active; inhibition, % at 12.2 µM; in the data active = inhibition above about 11%;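 note: 0% = median of compound wells on plate and 100% = full blocker control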
ADAM10 ctr: ADAM10 inhibition, counter-screen for ADAM17 exosite hits | shares compounds with ADAM17 inh | recombinant ADAM10, EDANS/DABCYL FRET peptide cleavage, 3 h | inhibition, % at 6.95 µM | 2,900 tested, 47% active | AID 743256;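 active = mean inhibition over the triplicate runs exceeds the activity threshold set in the earlier primary screen, cut at about 20% in these data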;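 note: 0% = DMSO wells and 100% = marimastat wells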
ADAM17 confirm: confirmation of inhibitors of human ADAM17. shares compounds with ADAM17 inh. recombinant ADAM17, EDANS/DABCYL QFRET peptide cleavage. inhibition, % at 6.95 µM. 2,900 tested, 65% active. AID 743257;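 active = mean inhibition across replicates above the hit cutoff set in the primary screen, cut at about 8.5% in these data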;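 note: 0% = DMSO wells and 100% = marimastat wells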
PLCgamma1 ctr: counter-screen for PLC-beta3 inhibitors: inhibitors of human PLC-gamma1; shares compounds with PLC-gamma1 inh; purified PLC-gamma1, fluorogenic substrate, fluorescence; inhibition, % at 12.3 µM; 3,300 tested, 3.1% active
PLCb3 confirm: confirmation of human PLC-beta3 inhibitors; purified PLC-beta3, fluorogenic substrate fluorescence; AID 743261; inhibition, % at 12.3 µM; shares compounds with PLC-gamma1 inh; 3,300 tested, 1% active; in the data active = inhibition above about 11%
The depositor's hits bear a star; . = not tested or not shown. Compounds with a hit are over-represented: about 3.4% of the library has one in this group of screens. Cut-off read from the data, not from the text of the source, unless noted: active = inhibition above about 9.5%; inactive = the rest.

SMILES | ADAM17 inh | HGIII-sPLA2 inh | ADAM10 inh | proKLK7 act | PLC-gamma1 inh | PLC-beta3 inh | PLCgamma1 ctr | PLCb3 confirm | others
CN1CCN(CCC(C#N)(c2ccccc2)c2ccccc2)CC1 | 8 | -2 | 8 | -1 | 11* | 12* | 9 | 1
O=c1[nH]c2cc(Cl)ccc2n1C1CCN(Cc2ccc(-c3nc4ccccc4nc3-c3ccccc3)cc2)CC1 | 0 | -6 | -8 | -3 | 0 | -4 | . | .
C=C1[C@H]2CC[C@H]3[C@]4(C)C[C@H](O[C@@H]5OC(CO)[C@@H](OSOOO)[C@H](OS(=O)(=O)O)[C@H]5OC(=O)CC(C)C)C[C@@H](C(=O)O)[C@H]4CC[C@]3(C2)[C@H]1O (some centres undefined) | 2 | 9 | 17 | 0 | 3 | 12* | 2 | 2
CC(C(=O)c1cn(C)c2ccccc12)c1ccccc1 (centres undefined) | 11* | -7 | 15 | 0 | 6 | 4 | . | . | ADAM10 ctr=2;ADAM17 confirm=4
CC(C)(C)c1cc(O)ccc1O | -7 | 8 | -11 | 0 | 0 | -6 | . | .
N#Cc1ccc(NC(=S)N2Cc3cc(Br)ccc3-n3nncc3C2)cc1 | 5 | -7 | 1 | 1 | 1 | 3 | . | .
Cc1cc(C)n2nc(SC(C)C(=O)N3CCC4(CC3)OCCO4)nc2n1 (centres undefined) | -4 | 7 | 3 | 0 | 12* | 2 | -4 | -2
CCCCN(Cc1ccccc1)C1CCN(CCc2ccccc2)CC1 | 2 | 0 | -3 | 1 | 13* | 8 | -3 | -1
CC1(C)CC(=O)CC(C)(C)N1O | 5 | -2 | 3 | -1 | 11* | 6 | -5 | -1
Cn1c(O)c(C(=Nc2ccccc2)SCc2ccc(Cl)cc2)c(=O)n(C)c1=O | -1 | 0 | 8 | 1 | -2 | -8 | . | .
CCCCC(=O)N/N=C/c1c(O)n(C2CC2)c(=S)[nH]c1=O | 0 | -2 | 3 | 0 | 10* | 8 | -7 | -3
CSc1ccc(C(=O)C(C)(C)N2CCOCC2)cc1 | -1 | 8 | -16 | 0 | 11* | 1 | 0 | 0
OCCN1C2CCC1CC(O)(c1ccc(F)cc1)C2 (centres undefined) | -2 | -4 | -2 | 0 | 6 | 5 | . | .
CCOC(=O)[C@]12Cc3ccc4ccccc4c3[C@H]1N(Cc1ccccc1)C(=O)c1ccccc12 | 6 | 0 | -4 | 0 | 11* | 1 | -7 | -3
Cc1cccc(OCC(=O)N2CCN(Cc3ccncc3)CC2)c1 | 11* | 4 | 5 | -1 | 13* | 4 | -3 | -2 | ADAM10 ctr=-8;ADAM17 confirm=0
CCC(=NCC1CCCO1)c1c(O)n(Cc2ccccc2)c(=O)[nH]c1=O (centres undefined) | 1 | 5 | 1 | 0 | 8 | 20* | -2 | 15*
C=CCN1C[C@H](C)N(C(c2ccc(C(=O)N(CC)CC)cc2)c2cccc(OC)c2)CC1C (some centres undefined) | 1 | 1 | -4 | 1 | -1 | 2 | . | .
O=C(NC1CN2CCC1CC2)c1ccc(Cl)cc1 (centres undefined) | -3 | -5 | -8 | 0 | 1 | 2 | . | .
Cc1cccc(OP(N)(N)=O)c1C | -2 | -1 | -3 | 0 | 4 | 1 | . | .
Cn1cnc([N+](=O)[O-])c1Sc1ccc([N+](=O)[O-])cc1 | 7 | 15 | 10 | 0 | 9 | 11* | 0 | 5
COC(=O)C1=C(c2ccc(-c3ccccc3)c(F)c2)C[C@@H]2CC[C@H]1N2C(=O)NC1CC1 | 11* | -11 | 19 | 1 | 5 | 4 | . | . | ADAM10 ctr=6;ADAM17 confirm=7
CCOC(=O)[C@]12Cc3cc4ccccc4cc3[C@H]1N(Cc1ccccc1)C(=O)c1ccccc12 | 0 | -7 | 4 | 0 | 2 | 1 | . | .
O=C(O)C(Br)Br | -2 | 0 | -6 | 0 | 1 | -1 | . | .
COc1ccc(-n2nnnc2C(c2cccc(OC)c2OC)N2CCC(n3c(=O)[nH]c4ccccc43)CC2)cc1 (centres undefined) | 3 | -16 | 3 | 0 | -1 | -5 | . | .
CCN(CCNc1ccc([N+](=O)[O-])c2cccnc12)S(=O)(=O)c1ccccc1 | -2 | 12 | -10 | 1 | -2 | -1 | . | .
SMILES | ADAM17 inh | HGIII-sPLA2 inh | ADAM10 inh | proKLK7 act | PLC-gamma1 inh | PLC-beta3 inh | PLCgamma1 ctr | PLCb3 confirm | others
COC(=O)C1=C(c2ccc(OC(F)(F)F)cc2)C[C@@H]2CC[C@H]1N2C(=O)N1CCCC1 | 2 | 4 | -12 | -1 | 12* | 4 | -4 | -2
O=C(COc1ccccc1)N1CCN(Cc2c[nH]c3ccccc23)CC1 | 2 | -37 | 2 | 0 | 11* | -1 | -4 | -1
COc1ccccc1-n1c(CNCC2CCCO2)nc2ccccc2c1=O (centres undefined) | 2 | 6 | 1 | 0 | 13* | 11* | 9.6* | 4
CC(=NCCCN1CCOCC1)c1c(O)[nH]c(=O)[nH]c1=O | 2 | 1 | 8 | -1 | 15* | 2 | -2 | 3
C=CCn1c(O)c(C(C)=NCCCN2CCOCC2)c(=O)[nH]c1=O | -4 | 7 | -7 | -1 | 0 | 2 | . | .
Cc1cc(N2CCNC[C@H]2C)ccc1N1CCN[C@@H](C)C1 | 1 | 3 | 2 | -1 | -6 | 0 | . | .
COC(=O)C1=C(c2ccc(OCc3ccccc3)cc2)C[C@@H]2CC[C@H]1N2C(=O)NCc1ccccc1OC | 9.7* | -7 | 17 | 0 | 4 | 1 | . | . | ADAM10 ctr=28*;ADAM17 confirm=14*
CCCCn1c(O)c(C(CC)=NCCc2ccccc2)c(=O)[nH]c1=O | 2 | -6 | 6 | 0 | 9.9* | -1 | -1 | -1
CC1(C)CC(n2[nH]c(=O)c3c2NC(=O)CSC3c2ccccc2)CCO1 (centres undefined) | 6 | 9 | 7 | 0 | 17* | 10 | -4 | -13
Cc1cccc(C)c1OP(N)(=O)Oc1c(C)cccc1C | -3 | 12 | -1 | 0 | 9.6* | -7 | 0 | -33
COC(=O)C1=C(c2ccccc2OCc2ccccc2)C[C@@H]2CC[C@H]1N2C(=O)NCc1ccc(C(F)(F)F)cc1 | 3 | -14 | 9 | 0 | -1 | -1 | . | .
O=C(NCCN1CCC2(CC1)C(=O)NCN2c1ccccc1)c1cccnc1Cl | -2 | 5 | -14 | 0 | 4 | 2 | . | .
